Calls of active or inactive are those of the source. The calls were made as follows: active = hit-call score of the fitted dose curve at least 0.9, where 1 is the maximum; inactive = score below 0.9.
Legend:
Settings in all cases: mRNA level, 48 h; actives raise or lower the signal
[1] = read-out: Fatty acid synthase (Homo sapiens) (UniProt P49327); experiment: LTEA_HepaRG_FASN: Life Technologies and Expression Analysis (LTEA) Assay for Fatty Acid Synthase (FASN) using HepaRG (AID 2283448)
Outline: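 HepaRG, 48 h exposure, 8-pt half-log series top 100 uM, 0.5% DMSO vehicle, duplicates. Readout: FASN transcript by Fluidigm qRT-PCR; housekeeping-normalized; bidirectional curve fit vs DMSO baseline.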

[2] = read-out: Cyclin D2 (CCND2), CCND2 (gene 894); experiment: LTEA_HepaRG_CCND2: Life Technologies and Expression Analysis (LTEA) Assay for Cyclin D2 (CCND2) using HepaRG (AID 2283449)
Outline: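 CCND2 transcript levels, quantified by qRT-PCR and normalised to three housekeeping genes, were fitted bidirectionally against 0.5% DMSO. HepaRG cultures were dosed 48 h in duplicate with an 8-point half-log series up to 100 uM.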

[3] = read-out: Cyclin Dependent Kinase Inhibitor 1A (CDKN1A), CDKN1A (gene 1026); experiment: LTEA_HepaRG_CDKN1A: Life Technologies and Expression Analysis (LTEA) Assay for Cyclin Dependent Kinase Inhibitor 1A (CDKN1A) using HepaRG (AID 2283450)
Outline: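 Differentiated HepaRG cells in serum-free induction medium, exposed 48 h in duplicate to eight half-log concentrations up to 100 uM in 0.5% DMSO. mRNA measured by TaqMan qRT-PCR, normalized to ACTB, GAPDH, POLR2A; bidirectional fit versus DMSO.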

[4] = read-out: Cyclin D1 (CCND1), CCND1 (gene 595); experiment: LTEA_HepaRG_CCND1: Life Technologies and Expression Analysis (LTEA) Assay for Cyclin D1 (CCND1) using HepaRG (AID 2283451)
Outline: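 Differentiated HepaRG cells exposed 48 h in serum-free induction medium to eight half-log concentrations from 100 uM top, 0.5% DMSO, duplicates. CCND1 mRNA measured by Fluidigm TaqMan qRT-PCR, normalised to ACTB, GAPDH, POLR2A; bidirectional fit.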

[5] = read-out: catalase (CAT), CAT (gene 847); experiment: LTEA_HepaRG_CAT: Life Technologies and Expression Analysis (LTEA) Assay for catalase (CAT) using HepaRG (AID 2283452)
Outline: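 Expression of CAT was quantified by TaqMan qRT-PCR with ACTB/GAPDH/POLR2A normalization after 48 h chemical exposure of HepaRG. Eight-point half-log series, top 100 uM, in 0.5% DMSO; gain or loss fitted against vehicle.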

[6] = read-out: flavin-containing dimethylaniline monooxygenases 3 (FMO3), FMO3 (gene 2328); experiment: LTEA_HepaRG_FMO3: Life Technologies and Expression Analysis (LTEA) Assay for flavin-containing dimethylaniline monooxygenases 3 (FMO3) using HepaRG (AID 2283453)
Outline: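 Eight-point concentration-response in serum-free HepaRG cultures (top 100 uM, 0.5% DMSO, 48 h). Read-out: FMO3 mRNA level normalized to three endogenous control genes, fitted bidirectionally versus vehicle.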

[7] = read-out: Cytochrome P450 (CYP1A1), CYP1A1 (gene 1543); experiment: LTEA_HepaRG_CYP1A1: Life Technologies and Expression Analysis (LTEA) Assay for Cytochrome P450 (CYP1A1) using HepaRG (AID 2283454)
Outline: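 Differentiated human HepaRG cells, after 48 h plating, exposed in duplicate for 48 h in serum-free induction medium to 8 half-log concentrations up to 100 uM in 0.5% DMSO. CYP1A1 mRNA by qRT-PCR, normalized to ACTB/GAPDH/POLR2A; bidirectional fit versus DMSO.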

[8] = read-out: CFLAR gene, CFLAR (gene 8837); experiment: LTEA_HepaRG_CFLAR: Life Technologies and Expression Analysis (LTEA) Assay for CFLAR gene using HepaRG (AID 2283455)
Outline: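 Transcript level by qRT-PCR (normalized to ACTB, GAPDH and POLR2A) after 48 h chemical exposure of HepaRG cells, top concentration 100 uM with half-log steps, 0.5% DMSO vehicle, duplicates; fitted bidirectionally against DMSO baseline.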

[9] = read-out: Forkhead box O1 (FOXO1), FOXO1 (gene 2308); experiment: LTEA_HepaRG_FOXO1: Life Technologies and Expression Analysis (LTEA) Assay for Forkhead box O1 (FOXO1) using HepaRG (AID 2283456)
Outline: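 FOXO1 transcript quantified by qRT-PCR after 48 h chemical exposure (top 100 uM, half-log steps, 0.5% DMSO) of HepaRG cells, housekeeping-normalized (ACTB/GAPDH/POLR2A). Changes fitted in both directions relative to vehicle.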

[10] = read-out: growth arrest and DNA damage 45 (GADD45A), GADD45A (gene 1647); experiment: LTEA_HepaRG_GADD45A: Life Technologies and Expression Analysis (LTEA) Assay for growth arrest and DNA damage 45 (GADD45A) using HepaRG (AID 2283458)
Outline: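 HepaRG, 48 h exposure, 8 conc. (top 100 uM, half-log steps), 0.5% DMSO vehicle, duplicates. Read-out: qRT-PCR mRNA level, housekeeping-normalized (ACTB/GAPDH/POLR2A). Curves fit bidirectionally vs DMSO baseline.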

[11] = read-out: Forkhead box O3 (FOXO3), FOXO3 (gene 2309); experiment: LTEA_HepaRG_FOXO3: Life Technologies and Expression Analysis (LTEA) Assay for Forkhead box O3 (FOXO3) using HepaRG (AID 2283459)
Outline: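 FOXO3 transcript measured by qRT-PCR (normalized to ACTB, GAPDH, POLR2A) after 48 h exposure of HepaRG cells in serum-free induction medium. Duplicates, eight half-log concentrations up to 100 uM, 0.5% DMSO; gain or loss fitted against DMSO.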

[12] = read-out: ABC Transporter (ABCB1), ABCB1 (gene 5243); experiment: LTEA_HepaRG_ABCB1: Life Technologies and Expression Analysis (LTEA) Assay for ABC Transporter (ABCB1) using HepaRG (AID 2283460)
Outline: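 ABCB1 transcript level measured by TaqMan qRT-PCR against three housekeeping genes after 48 h chemical exposure of differentiated HepaRG cells. Top concentration 100 uM, half-log steps, eight points, 0.5% DMSO vehicle; bidirectional fit relative to DMSO.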

[13] = read-out: growth arrest and DNA damage 45 (GADD45B), GADD45B (gene 4616); experiment: LTEA_HepaRG_GADD45B: Life Technologies and Expression Analysis (LTEA) Assay for growth arrest and DNA damage 45 (GADD45B) using HepaRG (AID 2283461)
Outline: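 Differentiated human HepaRG cells in serum-free induction medium exposed 48 h in duplicate to eight concentrations, top 100 uM, half-log steps, 0.5% DMSO. GADD45B mRNA by TaqMan qRT-PCR, normalized to ACTB, GAPDH, POLR2A; bidirectional fit versus DMSO.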

[14] = read-out: ABC Transporter (ABCC3), ABCC3 (gene 8714); experiment: LTEA_HepaRG_ABCC3: Life Technologies and Expression Analysis (LTEA) Assay for ABC Transporter (ABCC3) using HepaRG (AID 2283462)
Outline: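 Differentiated human HepaRG cells exposed 48 h in serum-free induction medium, 0.5% DMSO vehicle, 8-point half-log series to 100 uM in duplicate. ABCC3 mRNA by qRT-PCR, normalised to ACTB, GAPDH, POLR2A; bidirectional fit vs DMSO.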

[15] = read-out: ABC Transporter (ABCB11), ABCB11 (gene 8647); experiment: LTEA_HepaRG_ABCB11: Life Technologies and Expression Analysis (LTEA) Assay for ABC Transporter (ABCB11) using HepaRG (AID 2283463)
Outline: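 ABCB11 transcript levels quantified by TaqMan qRT-PCR against three housekeeping genes after 48 h chemical exposure of HepaRG cultures. Concentrations up to 100 uM in half-log steps, 0.5% DMSO vehicle; both induction and suppression scored.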

[16] = read-out: ABC Transporter (ABCC2), ABCC2 (gene 1244); experiment: LTEA_HepaRG_ABCC2: Life Technologies and Expression Analysis (LTEA) Assay for ABC Transporter (ABCC2) using HepaRG (AID 2283464)
Outline: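 Differentiated HepaRG cells in serum-free induction medium exposed 48 h to eight half-log concentrations up to 100 uM, 0.5% DMSO, in duplicate. ABCC2 mRNA measured by qRT-PCR (TaqMan, Fluidigm), normalized to ACTB, GAPDH and POLR2A. Fitted in both directions against DMSO.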

[17] = read-out: Broad substrate specificity ATP-binding cassette transporter ABCG2 (Homo sapiens) (UniProt Q9UNQ0); experiment: LTEA_HepaRG_ABCG2: Life Technologies and Expression Analysis (LTEA) Assay for ABC Transporter (ABCG2) using HepaRG (AID 2283465)
Outline: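 ABCG2 transcript was quantified by TaqMan qRT-PCR against three housekeeping genes in HepaRG cells. Cells were treated in duplicate for 48 h across an 8-point half-log series up to 100 uM, with 0.5% DMSO vehicle. Gain or loss versus DMSO was fit.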

[18] = read-out: ATP-citrate lyase (ACLY), ACLY (gene 47); experiment: LTEA_HepaRG_ACLY: Life Technologies and Expression Analysis (LTEA) Assay for ATP-citrate lyase (ACLY) using HepaRG (AID 2283466)
Outline: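 ACLY mRNA quantified by qRT-PCR on Fluidigm arrays against three housekeeping genes, after 48 h chemical treatment of HepaRG cells (top concentration 100 uM, half-log steps, 0.5% DMSO vehicle). Up- or down-regulation fitted relative to DMSO.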

[19] = read-out: Peroxisomal acyl-coenzyme A oxidase 1 (ACOX1) gene, ACOX1 (gene 51); experiment: LTEA_HepaRG_ACOX1: Life Technologies and Expression Analysis (LTEA) Assay for Peroxisomal acyl-coenzyme A oxidase 1 (ACOX1) gene using HepaRG (AID 2283467)
Outline: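 ACOX1 transcript levels were quantified by TaqMan qRT-PCR against three housekeeping genes after 48 h chemical exposure of differentiated human HepaRG cells. Exposure used eight half-log steps topping at 100 uM, 0.5% DMSO vehicle, in duplicate. Bidirectional curve fits were made relative to DMSO.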

Chain of Broad substrate specificity ATP-binding cassette transporter ABCG2 (Homo sapiens) (Q9UNQ0 whole entry, looked up): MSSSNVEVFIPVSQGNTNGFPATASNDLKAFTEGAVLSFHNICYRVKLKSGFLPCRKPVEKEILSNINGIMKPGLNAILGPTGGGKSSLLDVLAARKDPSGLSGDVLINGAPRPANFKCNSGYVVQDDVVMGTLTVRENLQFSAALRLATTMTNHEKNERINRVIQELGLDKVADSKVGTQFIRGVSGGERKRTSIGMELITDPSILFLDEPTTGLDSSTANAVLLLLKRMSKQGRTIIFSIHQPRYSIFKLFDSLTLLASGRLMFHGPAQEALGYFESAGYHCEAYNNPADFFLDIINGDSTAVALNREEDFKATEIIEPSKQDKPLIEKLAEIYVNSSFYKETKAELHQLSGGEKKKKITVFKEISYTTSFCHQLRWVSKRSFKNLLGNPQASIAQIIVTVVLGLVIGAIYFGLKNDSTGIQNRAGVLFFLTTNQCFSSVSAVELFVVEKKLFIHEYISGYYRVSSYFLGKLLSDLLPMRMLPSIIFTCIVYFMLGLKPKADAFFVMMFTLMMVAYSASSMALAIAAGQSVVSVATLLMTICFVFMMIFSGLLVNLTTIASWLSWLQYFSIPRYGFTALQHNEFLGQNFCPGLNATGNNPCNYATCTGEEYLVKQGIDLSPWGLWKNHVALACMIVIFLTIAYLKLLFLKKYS
Chain of Fatty acid synthase (Homo sapiens) (P49327 whole entry, looked up): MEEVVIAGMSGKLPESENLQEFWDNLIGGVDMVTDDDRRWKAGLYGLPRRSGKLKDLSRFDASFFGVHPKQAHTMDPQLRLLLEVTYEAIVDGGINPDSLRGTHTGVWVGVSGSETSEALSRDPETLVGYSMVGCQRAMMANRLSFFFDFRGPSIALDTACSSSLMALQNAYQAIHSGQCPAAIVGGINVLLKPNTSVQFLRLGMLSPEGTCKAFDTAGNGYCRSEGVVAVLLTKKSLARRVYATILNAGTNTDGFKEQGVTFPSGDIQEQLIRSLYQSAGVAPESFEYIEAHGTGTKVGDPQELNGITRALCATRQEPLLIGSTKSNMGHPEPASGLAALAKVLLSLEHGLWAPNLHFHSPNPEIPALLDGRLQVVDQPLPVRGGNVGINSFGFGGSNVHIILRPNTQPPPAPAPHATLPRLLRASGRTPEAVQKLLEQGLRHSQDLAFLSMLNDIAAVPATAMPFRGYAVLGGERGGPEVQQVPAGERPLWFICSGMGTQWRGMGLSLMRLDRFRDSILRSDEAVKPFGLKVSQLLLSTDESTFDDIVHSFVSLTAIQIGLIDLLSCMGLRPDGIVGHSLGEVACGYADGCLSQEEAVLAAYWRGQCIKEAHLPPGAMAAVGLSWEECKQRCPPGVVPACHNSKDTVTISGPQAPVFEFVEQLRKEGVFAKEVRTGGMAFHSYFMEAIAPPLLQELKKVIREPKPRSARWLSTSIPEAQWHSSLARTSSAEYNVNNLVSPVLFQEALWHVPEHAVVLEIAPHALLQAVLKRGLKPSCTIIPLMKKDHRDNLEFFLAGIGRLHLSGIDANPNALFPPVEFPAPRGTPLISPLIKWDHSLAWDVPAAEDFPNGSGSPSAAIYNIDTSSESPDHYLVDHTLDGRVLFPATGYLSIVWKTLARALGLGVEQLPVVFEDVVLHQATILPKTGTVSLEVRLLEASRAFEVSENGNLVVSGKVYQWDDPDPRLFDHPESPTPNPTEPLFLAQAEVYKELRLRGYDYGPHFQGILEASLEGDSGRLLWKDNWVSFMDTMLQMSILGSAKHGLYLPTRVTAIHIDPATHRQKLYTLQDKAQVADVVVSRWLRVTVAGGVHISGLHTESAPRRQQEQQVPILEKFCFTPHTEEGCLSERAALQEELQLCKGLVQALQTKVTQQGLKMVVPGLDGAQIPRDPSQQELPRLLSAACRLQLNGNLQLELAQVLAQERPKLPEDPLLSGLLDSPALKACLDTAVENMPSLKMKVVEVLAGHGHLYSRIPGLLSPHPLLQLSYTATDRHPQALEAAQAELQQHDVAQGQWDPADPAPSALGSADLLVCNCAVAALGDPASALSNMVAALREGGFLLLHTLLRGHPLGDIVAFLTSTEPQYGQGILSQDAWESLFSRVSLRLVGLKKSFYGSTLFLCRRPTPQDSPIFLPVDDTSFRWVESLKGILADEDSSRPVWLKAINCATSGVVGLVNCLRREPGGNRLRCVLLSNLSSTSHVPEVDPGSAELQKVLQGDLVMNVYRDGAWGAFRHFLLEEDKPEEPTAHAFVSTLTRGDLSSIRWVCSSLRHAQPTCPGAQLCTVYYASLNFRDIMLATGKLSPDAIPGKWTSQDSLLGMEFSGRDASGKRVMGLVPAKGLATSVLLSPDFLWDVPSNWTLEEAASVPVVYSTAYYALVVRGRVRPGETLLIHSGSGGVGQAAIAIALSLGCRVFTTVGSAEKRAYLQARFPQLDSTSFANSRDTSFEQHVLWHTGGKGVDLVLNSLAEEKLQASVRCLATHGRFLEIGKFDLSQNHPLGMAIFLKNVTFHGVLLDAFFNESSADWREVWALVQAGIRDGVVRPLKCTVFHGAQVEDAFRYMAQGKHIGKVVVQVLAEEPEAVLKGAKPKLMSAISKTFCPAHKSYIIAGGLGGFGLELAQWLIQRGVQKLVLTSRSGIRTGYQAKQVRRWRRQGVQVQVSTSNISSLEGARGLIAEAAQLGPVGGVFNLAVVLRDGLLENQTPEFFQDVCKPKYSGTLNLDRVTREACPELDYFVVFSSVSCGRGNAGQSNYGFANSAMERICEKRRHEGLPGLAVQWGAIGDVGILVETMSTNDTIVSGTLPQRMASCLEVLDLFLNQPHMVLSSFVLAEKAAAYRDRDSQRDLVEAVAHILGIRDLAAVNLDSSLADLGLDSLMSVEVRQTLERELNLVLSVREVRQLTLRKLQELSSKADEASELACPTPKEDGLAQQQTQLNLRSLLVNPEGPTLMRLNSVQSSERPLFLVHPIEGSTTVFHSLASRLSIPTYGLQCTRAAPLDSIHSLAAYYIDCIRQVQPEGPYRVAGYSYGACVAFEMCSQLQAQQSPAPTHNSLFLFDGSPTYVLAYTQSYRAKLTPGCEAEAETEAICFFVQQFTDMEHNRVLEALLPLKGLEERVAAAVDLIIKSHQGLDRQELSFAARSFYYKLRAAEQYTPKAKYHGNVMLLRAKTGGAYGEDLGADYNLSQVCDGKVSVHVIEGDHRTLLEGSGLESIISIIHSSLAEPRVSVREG

Structure (SMILES): COCCOCCOC
- outcome [1]: inactive
- outcome [2]: inactive
- outcome [3]: inactive
- outcome [4]: inactive
- outcome [5]: inactive
- outcome [6]: inactive
- AC50 [7]: 1220 nM (active)
- AC50 [8]: 253 nM (active)
- AC50 [9]: 2220 nM (active)
- AC50 [10]: 998 nM (active)
- AC50 [11]: 9920 nM (active)
- AC50 [12]: 2830 nM (active)
- outcome [13]: inactive
- outcome [14]: inactive
- AC50 [15]: 922 nM (active)
- outcome [16]: inactive
- AC50 [17]: 1370 nM (active)
- outcome [18]: inactive
- AC50 [19]: 9920 nM (active)

Structure (SMILES): CC1(C)NC(=O)NC1=O
- outcome [1]: inactive
- outcome [2]: inactive
- outcome [3]: inactive
- outcome [4]: inactive
- outcome [5]: inactive
- outcome [6]: inactive
- outcome [7]: inactive
- outcome [8]: inactive
- outcome [9]: inactive
- outcome [10]: inactive
- outcome [11]: inactive
- outcome [12]: inactive
- outcome [13]: inactive
- outcome [14]: inactive
- outcome [15]: inactive
- outcome [16]: inactive
- outcome [17]: inactive
- outcome [18]: inactive
- outcome [19]: inactive

Structure (SMILES): C[Si]1(C)O[Si](C)(C)O[Si](C)(C)O[Si](C)(C)O1
- outcome [1]: inactive
- outcome [2]: inactive
- outcome [3]: inactive
- outcome [4]: inactive
- outcome [5]: inactive
- outcome [6]: inactive
- outcome [7]: inactive
- outcome [8]: inactive
- outcome [9]: inactive
- outcome [10]: inactive
- outcome [11]: inactive
- outcome [12]: inactive
- outcome [13]: inactive
- outcome [14]: inactive
- outcome [15]: inactive
- outcome [16]: inactive
- outcome [17]: inactive
- outcome [19]: inactive

Structure (SMILES): CCCCCCCCCCC
- outcome [1]: inactive
- outcome [2]: inactive
- outcome [3]: inactive
- outcome [4]: inactive
- outcome [5]: inactive
- outcome [6]: inactive
- AC50 [7]: 50000 nM (active)
- outcome [9]: inactive
- outcome [10]: inactive
- outcome [11]: inactive
- outcome [12]: inactive
- outcome [13]: inactive
- outcome [14]: inactive
- outcome [15]: inactive
- outcome [16]: inactive
- outcome [17]: inactive
- outcome [18]: inactive
- outcome [19]: inactive

Structure (SMILES): Nc1ccc(S(=O)(=O)c2ccc(N)cc2)cc1
- outcome [1]: inactive
- outcome [2]: inactive
- outcome [3]: inactive
- outcome [4]: inactive
- outcome [5]: inactive
- outcome [6]: inactive
- outcome [7]: inactive
- outcome [8]: inactive
- outcome [9]: inactive
- outcome [10]: inactive
- outcome [11]: inactive
- outcome [12]: inactive
- outcome [13]: inactive
- outcome [14]: inactive
- outcome [15]: inactive
- outcome [16]: inactive
- outcome [17]: inactive
- outcome [18]: inactive
- outcome [19]: inactive

Structure (SMILES): CC(=O)OC/C=C(\C)CCC=C(C)C
- outcome [1]: inactive
- outcome [2]: inactive
- outcome [3]: inactive
- outcome [4]: inactive
- outcome [5]: inactive
- outcome [6]: inactive
- outcome [7]: inactive
- outcome [9]: inactive
- outcome [10]: inactive
- outcome [11]: inactive
- outcome [12]: inactive
- outcome [13]: inactive
- outcome [14]: inactive
- outcome [15]: inactive
- outcome [16]: inactive
- outcome [17]: inactive
- outcome [18]: inactive
- outcome [19]: inactive

Structure (SMILES): CCOC(=O)C(C)(C)Oc1ccc(Cl)cc1
- outcome [1]: inactive
- AC50 [2]: 12200 nM (active)
- outcome [3]: inactive
- outcome [4]: inactive
- outcome [5]: inactive
- outcome [6]: inactive
- AC50 [7]: 50000 nM (active)
- outcome [8]: inactive
- outcome [9]: inactive
- outcome [10]: inactive
- outcome [11]: inactive
- outcome [12]: inactive
- outcome [13]: inactive
- outcome [14]: inactive
- outcome [15]: inactive
- outcome [16]: inactive
- outcome [17]: inactive
- outcome [18]: inactive
- outcome [19]: inactive

From PubChem BioAssay (EPA / NIEHS)
